Sampled rows, rich in hits. Any-hit rate of the full collection: about 3%.
MITF act: MITF TRPM1 promoter activation in melanoma cells; SK-MEL-5 TRPM1-promoter luciferase, 24 h; % of positive control, neutral wells = 0; activation, % at 12.5 µM; hit rate 0.75% among 300,000;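 active means mean activation of at least 80% with every replicate also reaching 80%; inconclusive means mean reaches 80% but some replicate falls short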
C2C12 statin: suppressors of simvastatin-induced myotoxicity in C2C12 myotubes; ATP luminescence, 48 h; scaled: DMSO 0, geranylgeraniol control 100; rescue of ATP level, % at 7.49 µM; hit rate 0.78% among 330,000;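 active means mean ATP rescue above about 67%, or every replicate alone reaching that limit, limit read from the data, passing the limit was not always enough; inconclusive means no clear call, values can overlap the other calls; inactive means mean under the limit and some replicate under it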;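 further: myotubes were challenged with 10 µM simvastatin during compound exposure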
esBAF inh: blocks esBAF chromatin remodeling in mouse ES cells; Bmi1-luciferase knock-in reporter, 24 h; 100% = twice the neutral-well signal; reporter increase, % at 12.5 µM; hit rate 2% among 350,000; AID 602393; in the data active means activation above about 40%; inconclusive means no clear call, values can overlap the other calls;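 further: a rise in the Bmi1 reporter signal indicates esBAF inhibition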
Wnt bcat act: activators of Wnt/beta-catenin signaling; Wnt/beta-catenin reporter cell assay, activator, plate reader; activation, % at 9.35 µM; hit rate 1.2% among 300,000; in the data active means activation above about 30%, passing the limit was not always enough; inconclusive means no clear call, values can overlap the other calls
A number is an active result; - = inactive; ? = inconclusive; . = no result shown; ! = not active in a repeat.

SMILES | MITF act | C2C12 statin | esBAF inh | Wnt bcat act
C[C@H]1CCCCO[C@@H](CN(C)S(=O)(=O)c2cn(C)cn2)[C@@H](C)CN([C@@H](C)CO)C(=O)c2cc(NC(=O)CCC(F)(F)F)ccc2O1 | . | - | - | .
NC(=O)NC(=O)COC(=O)c1ccc2noc(-c3ccccc3)c2c1 | - | - | 68.2 | -
Clc1cccc(CSc2ncn(-c3ccccc3)n2)c1 | - | - | 42 | -
Clc1cccc(/C=N/Nc2ncnc3ccccc23)c1 | . | - | 53 | .
CC(=O)c1ccc(NC(=O)c2ccn(C(=O)OCC(C)C)n2)cc1 | - | . | . | 53
O=C(Nc1ccc(Br)cc1F)c1ccncc1 | - | - | - | .
O=C(Nc1ccc(Br)cc1)c1cc2ccccn2n1 | - | . | . | 52.6
O=C(COc1ccc(Br)cc1)NCc1cn2ccccc2n1 | - | . | . | -
Oc1csc(Cc2nc(-c3ccc4ccccc4c3)cs2)n1 | . | - | 69 | .
O=C(N/N=C/c1ccc([N+](=O)[O-])o1)c1sc2ccccc2c1Cl | - | . | . | 32
Cc1cccc2sc(NC(=O)CN(C)S(=O)(=O)c3ccc(Br)s3)nc12 | - | 100 | - | .
CCC(=O)N1CCN(c2ccc(NC(=O)c3cc4ccccc4o3)cc2Cl)CC1 | - | . | - | -
CCSc1nnc(NC(=O)c2ccc3nc[nH]c3c2)s1 | - | - | 90.7 | -
CN(C)c1ccc(/C=C(\C#N)c2ccccn2)cc1 | - | . | . | .
O=C(CSc1ncn(-c2ccccc2)n1)N1CCc2ccccc21 | - | - | - | .
CCOC(=O)CC1=NN(c2ccccc2)C(=O)C1 | - | . | . | -
Cc1ccc(OCC(=O)Nc2ccc3c(c2)OCO3)c(C)c1 | 89 | . | . | -
O=C(c1cnccn1)N1CC[C@@H]2[C@H]1c1cc(C#Cc3cccnc3)ccc1N[C@@H]2CO | . | - | - | .
C[C@H](NC(=O)[C@@H]1[C@@H](CO)[C@@H]2Cn3c(ccc(C4=CCCC4)c3=O)[C@@H]2N1C)c1ccccc1 | . | - | - | .
Cc1ccc(Cn2cc(/C=N/Nc3ccc([N+](=O)[O-])cn3)c3ccccc32)cc1 | - | - | 45 | -
Cc1ccc(S(=O)(=O)Nc2cccc3c2O[C@@H](CN(C)C(=O)Nc2ccc4c(c2)OCO4)[C@H](C)CN([C@H](C)CO)C3=O)cc1 | . | - | - | .
Nc1ccc(NC(=O)c2cccs2)cc1 | . | . | . | -
Cc1ccc(C(=O)Nc2ccc(S(=O)(=O)N3CCOCC3)cc2)cc1Br | . | . | . | 41
c1ccc(COc2ccc(Nc3ncnc4nc[nH]c34)cc2)cc1 | 82 | . | - | -
CCOc1ccc(N/C=C/C(=O)c2ccc(OC)c(OC)c2)cc1 | . | - | 70 | -
SMILES | MITF act | C2C12 statin | esBAF inh | Wnt bcat act
O=C(NC(=S)Nc1ccc(NC(=O)c2cccs2)cc1)c1ccco1 | - | - | - | -
COCc1c(Br)c(C)[nH]c(=O)c1C#N | - | - | - | -
Cc1ccc(C(CC(=O)c2ccco2)SCCO)cc1 (stereo unspecified) | - | - | - | 37
CN1CCN(C(=O)C[C@H]2CC[C@H]3[C@@H](COC[C@@H](O)CN3C(=O)Cc3ccccc3)O2)CC1 | . | - | - | .
Cc1ccc(/C=C2\OC(=O)c3ccccc32)cc1 | - | . | 73 | -
Cn1cccc1/C=N/NC(=O)c1sc2ccccc2c1Cl | - | - | 62 | -
O=C(OCc1nc2ccccc2s1)c1ccc(Br)o1 | - | . | . | -
COc1ccccc1Nc1nc(C)cs1 | 89! | - | - | -
Fc1ccccc1CSCc1nc2ccccc2[nH]1 | 90.2 | - | 63.7 | -
CCOc1ccc(C(=O)COC(=O)c2cccc(-n3cnnn3)c2)cc1 | - | - | 74 | -
Cc1nnc(NC(=O)c2sc3ccccc3c2Cl)s1 | - | . | . | -
CCCCC#Cc1ccc2c(c1)COc1c3ccccc3nn1-2 | - | - | 71 | -
O=C(CN1CCN(c2ccccn2)CC1)NCCc1ccccc1 | . | 111.2 | - | -
O=C(O)C[C@H]1C[C@H]2c3cc(NC(=O)c4ccc5c(c4)OCO5)ccc3O[C@H]2[C@@H](CO)O1 | . | - | - | .
C[C@H]1CN([C@@H](C)CO)C(=O)Cc2cc(NC(=O)C3CCCCC3)ccc2O[C@@H]1CN(C)C(=O)Nc1ccc2c(c1)OCO2 | . | - | 42 | .
O=C(Nc1nccs1)c1ccc(-c2ccccc2[N+](=O)[O-])o1 | - | - | 86.2 | 35.1
CNC(=O)C[C@H]1CC[C@H]2[C@H](COc3ccc(NC(=O)Nc4ccc(F)c(F)c4)cc3C(=O)N2C)O1 | . | - | - | .
CC(=O)Nc1ccc(C(=O)Nc2ccc3c(c2)OCCO3)cc1 | - | - | - | -
O=C(C[C@@H]1CC[C@H]2[C@@H](COC[C@@H](O)CN2C(=O)Nc2ccc(C(F)(F)F)cc2)O1)NCC1CCCCC1 | . | - | - | .
COc1cc(/C=C/C(=O)N2C(=O)c3cccc(N)c3C2=O)cc(OC)c1OC | - | - | - | 135
CC(=O)Nc1ccc(NC(=S)NC(=O)c2oc3ccccc3c2C)cc1 | - | . | . | .
COCCNC(=O)C[C@H]1C[C@@H]2c3cc(NC(=O)Nc4ccccc4)ccc3O[C@@H]2[C@@H](CO)O1 | . | - | - | .
COc1ccc(-n2ncc3c(NCc4cccs4)ncnc32)cc1 | ? | - | 107.5 | -
c1ccc(OCc2nc3ccccc3s2)cc1 | . | . | - | .
O=C(O)/C=C1\NC(=O)c2ccccc21 | . | 104 | - | -
SMILES | MITF act | C2C12 statin | esBAF inh | Wnt bcat act
CC(=O)Nc1ccc(NC(=O)/C=C/c2ccc(Cl)cc2)cc1 | - | . | . | -
C[C@H](CO)N1C[C@H](C)[C@@H](CN(C)Cc2ccc(Cl)c(Cl)c2)Oc2ccc(NC(=O)c3ccncc3)cc2CC1=O | . | 133 | - | .
C[C@@H]1CN([C@H](C)CO)C(=O)c2cc(NC(=O)C3CCCCC3)ccc2O[C@H]1CN(C)CC1CCCCC1 | . | - | - | .
C[C@H]1CN([C@@H](C)CO)S(=O)(=O)c2ccc(C#CCN(C)C)cc2O[C@@H]1CN(C)C(=O)C1CCC1 | . | - | - | .
CCn1c2ccccc2c2cc(N)ccc21 | - | 108 | - | -
O=C(NC(=S)Nc1cnc2ccccc2c1)c1ccccc1 | - | . | . | 52.5
CN(C)S(=O)(=O)c1ccc(C(=O)NCCSc2ccccc2)cc1 | - | - | 53 | .
CC(=O)N=C(N)Sc1nc2ccccc2[nH]1 | . | . | 69 | 61
NC(=O)c1ccccc1OCc1nc2ccccc2s1 | - | - | - | 42
Cc1cccc(N2CCN(c3cccc(C)c3)C2c2cccnc2)c1 | . | - | - | 37
O=C(c1cnccn1)N1CC[C@@H]2[C@H](CO)Nc3ccc(-c4ccccc4)cc3[C@@H]21 | . | - | - | .
Cc1ccc(S(=O)(=O)Nc2ccc3c(c2)C(=O)N(C)[C@H]2CC[C@@H](CC(=O)NCCc4ccncc4)O[C@@H]2CO3)cc1 | . | - | - | .
C[C@@H]1CN([C@H](C)CO)C(=O)CCCn2nncc2CO[C@@H]1CN(C)Cc1ccccc1C(=O)O | . | - | - | .
CO[C@@H]1CN(C)C(=O)c2cc(NC(=O)C3CCCC3)ccc2OC[C@H](C)N(CC2CC2)C[C@H]1C | . | - | - | .
CCOC(=O)c1cc(-c2ccccc2)nn1Cc1cc(C)no1 | 87 | - | - | -

From PubChem BioAssay
